The entries come from a sample that favours hits as a whole.
STK33 inh: STK33 kinase inhibitors, primary screen, biochemical, luminescence, ADP-Glo, MBP substrate | Serine/threonine-protein kinase 33 (Homo sapiens), Q9BYT3 | inhibition, % at 12.5 µM | 27,000 compounds, 0.44% hits; in the data active = inhibition above about 20%; inconclusive = no clear call, values can overlap the other calls
Target sequence (Q9BYT3 whole entry, looked up): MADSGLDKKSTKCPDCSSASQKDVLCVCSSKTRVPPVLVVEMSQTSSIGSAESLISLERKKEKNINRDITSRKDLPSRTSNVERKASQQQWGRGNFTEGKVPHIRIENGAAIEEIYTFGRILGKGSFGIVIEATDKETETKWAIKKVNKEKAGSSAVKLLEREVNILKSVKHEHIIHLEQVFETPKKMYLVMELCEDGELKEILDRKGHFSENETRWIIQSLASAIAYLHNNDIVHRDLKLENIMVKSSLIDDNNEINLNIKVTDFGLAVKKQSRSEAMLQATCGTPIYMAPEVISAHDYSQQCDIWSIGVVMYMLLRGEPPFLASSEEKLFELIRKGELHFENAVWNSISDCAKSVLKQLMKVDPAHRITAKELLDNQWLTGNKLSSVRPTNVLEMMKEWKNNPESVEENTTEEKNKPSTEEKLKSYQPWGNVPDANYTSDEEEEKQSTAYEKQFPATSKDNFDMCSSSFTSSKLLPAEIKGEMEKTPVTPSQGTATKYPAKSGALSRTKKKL
NOMO-1 viab: NOMO-1 AML cell viability reduction, primary screen, STK33 inhibitor project, CellTiter-Glo luminescence. NOMO-1 AML viability, 72 h. inhibition, % (no concentration beside the values). 37,000 compounds, 7.5% hits. AID 2330, 2010; in the data active = inhibition above about 80%; inconclusive = no clear call, values can overlap the other calls
PD-1 reversal: activators reversing PD-1 mediated T-cell inhibition, primary screen, luminescence, primary human CD4 T cells, PD-L1 beads. CellTiter-Glo 96 h. 29,000 tested, under 10 active. activation, % (test concentration not listed). AID 2316, 2010; call rule not given here;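 also: 0% = median vehicle wells and 100% = positive control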
* hit, by the source's call; ? = inconclusive; . = not tested or not shown.

SMILES	STK33 inh	NOMO-1 viab	PD-1 reversal
O=C1CCCC2=C1C(c1ccccc1Cl)N=C(Nc1nc3ccccc3s1)N2 (centres undefined)	.	115.5*	-0.5
O=C1OC(c2ccccc2)=N/C1=C\c1ccccc1C(F)(F)F	.	54.8	0.6
COC(=O)COc1cccc(NC(=O)c2cccs2)c1	0.9	137.2*	1.1
COC(=O)c1ccc(Cl)c(NC(=O)CN(c2cccc(Cl)c2)S(C)(=O)=O)c1	4.8	129.2*	2.1
Cc1cccc(N(CC(=O)O)S(C)(=O)=O)c1C	-0.2	11.3	.
CC(C)(C)NC(=O)N1CCN(c2ccc(C#N)cn2)CC1	-0.9	-1.4	4.3
c1cnc2cc(Oc3ccc4nccnc4c3)ccc2n1	.	27.2	-0.4
C[C@H](CO)N1C[C@H](C)[C@H](CN(C)Cc2ccc3c(c2)OCO3)Oc2c(NC(=O)Nc3ccc4c(c3)OCO4)cccc2C1=O	.	?	1.0
C[C@H](CO)N1C[C@H](C)[C@@H](CN(C)Cc2ccc(Cl)c(Cl)c2)Oc2ccc(NC(=O)Nc3cccc4ccccc34)cc2C1=O	.	111.6*	-2.8
COc1ccc(CN(C)C[C@@H]2Oc3c(NC(=O)c4ccc(-c5nccs5)cc4)cccc3C(=O)N([C@@H](C)CO)C[C@H]2C)cc1	.	72.0	.
C[C@@H]1CN([C@H](C)CO)C(=O)Cc2cc(NC(=O)Nc3ccc(C(F)(F)F)cc3)ccc2O[C@H]1CN(C)C(=O)Nc1ccc(C(F)(F)F)cc1	1.2	49.0	-2.7
C[C@H]1CN([C@@H](C)CO)C(=O)c2cc(NC(=O)Nc3ccc4c(c3)OCO4)ccc2O[C@H]1CN(C)Cc1ccc(C(=O)Nc2ccccc2N)cc1	.	40.1	-1.0
COC(=O)C1=C2C(=O)c3c(O)cc(CO)cc3OC2C(O)C=C1 (centres undefined)	6.7	107.8*	-12.8
CCOC(=O)Cn1c(-c2cccnc2)nc(-c2ccccc2)c1-c1ccccc1	1.1	114.8*	-12.4
C[C@@H]1CN([C@H](C)CO)C(=O)c2cc(NS(=O)(=O)c3ccccc3)ccc2O[C@@H]1CN(C)Cc1ccc(Oc2ccccc2)cc1	.	70.5	-2.7
O=C(COc1cccc([N+](=O)[O-])c1)Nc1cccc(I)c1	0.3	31.7	-1.1
C[C@H]1CN([C@@H](C)CO)C(=O)c2cccc(NS(=O)(=O)c3ccc(Cl)cc3)c2O[C@H]1CN(C)Cc1ccc(Oc2ccccc2)cc1	.	?	-0.3
O=C(CSc1nc2ccccc2nc1N1CCCC1)Nc1ccccc1	-1.3	42.9	-1.9
C[C@H](CO)N1C[C@H](C)[C@H](CN(C)Cc2ccc3c(c2)OCO3)Oc2c(NC(=O)Nc3ccc(F)cc3)cccc2C1=O	.	54.6	-0.6
CN(C)CCCO[C@H]1[C@@H](C(O)CO)OC2OC(C)(C)O[C@@H]21 (some centres undefined)	0.7	-17.6	-0.6
C[C@H]1CN([C@@H](C)CO)C(=O)c2cccc(NC(=O)c3nc4ccccc4s3)c2O[C@H]1CN(C)Cc1ccc(C(=O)Nc2ccccc2N)cc1	.	127.0*	-1.5
Cc1ccc(C(=O)Nc2sc3c(c2C(=O)N(C)C)CCCCC3)cc1	.	32.8	0.0
COc1ccc([N+](=O)[O-])cc1N(CC(=O)Nc1ccccc1Cl)S(C)(=O)=O	-1.8	-19.5	-1.0
Cc1ccc([N+](=O)[O-])cc1NC(=O)CSc1nnnn1C1CC2CCC1C2 (centres undefined)	-0.8	-2.2	.
COc1ccc2c(c1OC)CN(C)CCc1cc3c(cc1C(=O)C2)OCO3	-4.9	5.9	-1.9
SMILES	STK33 inh	NOMO-1 viab	PD-1 reversal
Cc1ccc(S(=O)(=O)/C=C/C#N)cc1	2.5	141.8*	-59.9
Cc1cc(=O)[nH]c(SCc2nc3ccccc3[nH]2)n1	.	9.4	-0.4
C[C@H]1CN([C@@H](C)CO)C(=O)c2cccc(NC(=O)Nc3ccccc3)c2O[C@H]1CN(C)Cc1ccc2c(c1)OCO2	.	20.7	1.6
C[C@@H]1CN([C@@H](C)CO)C(=O)c2cc(NC(=O)NC3CCCCC3)ccc2O[C@@H]1CN(C)Cc1ccc(Oc2ccccc2)cc1	.	119.8*	-5.5
CCCN1CCC2(CC1)C(C#N)=C(S)NC(=O)C2C#N (centres undefined)	1.4	27.0	4.9
C[C@@H]1CN([C@@H](C)CO)C(=O)c2cc(NC(=O)Nc3cccc4ccccc34)ccc2O[C@@H]1CN(C)CC1CCCCC1	.	118.2*	-2.7
CCCCCC(=O)O[C@]1(C(C)=O)CCC2C3CCC4=CC(=O)CC[C@]4(C)C3CC[C@@]21C (some centres undefined)	13.8	110.0*	.
C[C@@H]1CN([C@H](C)CO)C(=O)c2cccc(NC(=O)NC3CCCCC3)c2O[C@H]1CN(C)C(=O)Nc1ccc(C(F)(F)F)cc1	.	8.1	-2.2
C=C[C@@]12COC(=O)C(=C)[C@@H]1[C@@H](O)[C@H](C(=C)C(=O)OC)[C@@H](O)C2	1.1	83.3*	-10.2
C[C@@H]1CN([C@@H](C)CO)C(=O)c2cccc(NC(=O)Nc3ccc(C(F)(F)F)cc3)c2O[C@H]1CN(C)Cc1ccc2c(c1)OCO2	.	84.8*	-7.3
C[C@@H]1CN([C@H](C)CO)C(=O)c2cc(NC(=O)Nc3ccc4c(c3)OCO4)ccc2O[C@@H]1CN(C)Cc1ccc(C(=O)Nc2ccccc2N)cc1	.	?	-0.7
C[C@@H]1CN([C@H](C)CO)C(=O)c2cccc(NC(=O)Nc3ccc4c(c3)OCO4)c2O[C@H]1CN(C)Cc1ccc(C(=O)Nc2ccccc2N)cc1	.	126.9*	-1.5
Cc1csc2sc(-c3ccnc(SCC(=O)c4ccccc4)n3)c(C)c12	-3.3	0.8	0.0
COc1ccc(C(NC(C)=O)c2ccc3cccnc3c2O)cc1OC (centres undefined)	1.8	106.9*	-10.8
Cc1c(C)c(C)c(C(=O)c2ccccc2C(=O)NN)c(C)c1C	.	-17.7	-0.3
C[C@H](CO)N1C[C@H](C)[C@H](CN(C)CC2CCCCC2)Oc2ccc(NC(=O)Nc3ccc(F)cc3)cc2CC1=O	0.2	94.7*	.
O=C(CCN1C(=O)c2ccccc2C1=O)Nc1ccc([N+](=O)[O-])cc1	1.7	.	.
O=C(COc1ccc(Cl)cc1Cl)Nc1ccc(O)c(-c2nc3ccccc3s2)c1	4.6	103.1*	0.4
CCc1ccc(C(=O)Nc2nccs2)cc1	.	65.3	-0.8
Nc1ccccc1CC(c1c[nH]c2ccccc12)c1c[nH]c2ccccc12	.	64.3	-0.2

Source: PubChem (Broad Institute)
